# Test results: the supplement of paper PMC6555819
# Experiments:
# Assay in all cases: PBM binding z-score (relative to random genomic background probes); higher = stronger binding; sequences stand for … in GC…GCGATTGACAGCGTAGAATGAAGG
# [1] = test system: PPARg:RXRa DBDmut IVT, anti-RXR (DBD mutation: RXRa K156A/R161A, NR concentration 270 nM, RXRa partner concentration 90 nM)
# How it was run: (§1)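 Ligand-free nuclear receptor dimers were applied to custom Agilent 4×180K protein-binding microarrays whose double-stranded probes carried direct-repeat seeds, single-nucleotide variants, half-site ablations and random human genomic background sequences in 34-nt variable regions. Incubation lasted 1 h. Binding z-scores were computed against the random background probes from regression-normalized fluorescence.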
# [2] = test system: PPARg:RXRa IVT, anti-PPARg (NR concentration 270 nM, RXRa partner concentration 90 nM)
# How it was run: as §1
# [3] = test system: PPARg DBDmut:RXRa IVT, anti-PPARg (DBD mutation: PPARg1 K132A/R137A, NR concentration 270 nM, RXRa partner concentration 90 nM)
# How it was run: as §1
# [4] = test system: PPARg DBDmut IVT, anti-PPARg (DBD mutation: PPARg1 K132A/R137A, NR concentration 270 nM)
# How it was run: as §1
# [5] = test system: PPARg homodimer (NR concentration 180 nM)
# How it was run: as §1
# [6] = test system: PXR:RXRa (NR concentration 270 nM, RXRa partner concentration 90 nM)
# How it was run: as §1
# [7] = test system: PXR homodimer (NR concentration 270 nM)
# How it was run: as §1
# [8] = test system: RARa:RXR (NR concentration 270 nM, RXRa partner concentration 90 nM)
# How it was run: as §1
# [9] = test system: RARa homodimer (NR concentration 270 nM)
# How it was run: as §1
# [10] = test system: RARb:RXRa (NR concentration 270 nM, RXRa partner concentration 90 nM)
# How it was run: as §1
Sequence,PBM binding z-score [1],PBM binding z-score [2],PBM binding z-score [3],PBM binding z-score [4],PBM binding z-score [5],PBM binding z-score [6],PBM binding z-score [7],PBM binding z-score [8],PBM binding z-score [9],PBM binding z-score [10]
TCTCGGAGGACACGAAAGGTTAGAGCTCGACATC,1.49,0.57,-0.609,-0.116,0.402,0.853,-0.519,1.52,0.215,2.48
ATCTCTAGGTAAAGTTCAGTTAAAGATCGATAGA,2.25,2.63,1.03,0.905,2.02,2.33,1.72,1.81,1.83,2.78
CCGACTGGGGCAAAGGTTACCATCCTCAGTACGA,4.64,5.59,-0.502,-0.948,1.17,2.56,-0.625,4.05,-0.46,2.39
CAAACTAGGTCAACGTCAAAGTCGGTTTGTGCCA,8.75,8.75,5.16,4.41,2.59,1.58,0.241,2.38,0.739,4.11
TCTCGTAGATCAATAGAGGTTAAGAAAGTGCGCT,1.66,0.219,0.246,0.204,0.0307,3.08,0.105,1.6,0.0805,0.751
AGAATGAAGTTATACGTAGATCAGGGAAGAAAGT,-0.998,-0.385,1.2,0.896,-0.353,-0.161,0.326,-0.215,0.239,-0.131
TCATATAGGGAAACAGGTGAAAGTCCGTAAGTTA,3.73,2.71,0.703,0.846,1.02,0.713,0.608,0.541,1.28,0.516
TCTCGGAGGGCACGAAAGGTCAGAGCTCGACATC,1.78,2.45,-0.111,-0.16,3,5.57,0.576,5.45,0.74,4.79
ATACCAAGGTGATCGTAAGGTCGTTGATACTAAC,0.558,1.51,0.685,0.646,0.753,2.81,1.42,2.19,0.841,1.55
CGTCCAAGGTTAGAGAGGTCAGTGAATGCCGAGT,0.939,1.57,-1.21,-1.38,2.67,4.07,7.59,3.61,1.11,3.66
TAGCCTAGGTCAGCTCGGGCCAGTATACGCTATA,1.01,1.73,-1.19,-1.03,0.105,1.77,-0.949,1.39,-0.994,3.65
CAAATTAGGTCAAAGGTCAAAGTCGAGCCAACCA,8.74,8.96,4.97,4,6.21,7.1,2.26,8.95,3.73,5.94
TTTCGGAGGACACGAAGGTCAGAGCTTTCCAGAG,0.209,1.38,-0.89,-0.892,1.79,2.42,1.37,2.56,0.837,3.51
TCATATAAGTAAAGGTGAAAGTCGAACGATATGA,2.2,1.58,1.17,1.46,0.731,0.97,0.241,1.59,0.59,1.99
ACTCTGAGGACAAAGGTCAGAGCTACGCCAGTGA,1.18,4.01,0.601,0.00649,3.26,3.74,0.395,5.19,0.924,4.47
CGTCCAAGGTCATAGGAGGTCAGAGAAGACAGAT,3.19,4.81,1.6,0.958,3.89,6.83,4.38,6.6,1.92,5.51
CCTTACGGGTCAGTCCAGGTTATAGCATCGGAGT,1.7,2.05,-0.331,-0.72,1.36,4.25,0.276,2.69,0.405,3.31
TCAGACAGGTGACGGTAACTCAGGTACGCAGTCG,2.24,1.37,0.209,0.0566,0.126,0.109,-0.211,0.171,0.103,0.885
TTAACAAGGTGAGCTGAGGTCGTTGATCCAACTC,1.96,2.33,-0.0875,0.378,-0.141,4.89,0.519,1.62,-0.64,1.66
CAAACTAGGTCAAGACGTCAAAGTCCGCTTCCCG,7.92,8.15,1.87,1.07,1.86,1.24,-0.0732,2.5,0.685,3.97
AACTCTAGGTAAGACTCAGTTCAGTGAAGAACGC,1.6,0.848,0.278,-0.04,0.345,0.534,0.651,0.155,0.797,0.272
CCGACTAGGGCAGAAAGGTTACCATACCATCCGG,2.95,2.6,-0.185,-0.946,1.12,1.24,-0.00781,1.86,0.161,2.24
AGTCAAAGTTCACTAGGTAACGTAAGATTCAGCT,2.87,5.16,1.07,1.01,2.38,3.71,2.66,2.74,0.986,4.72
GGAACGAGGGCAAGTTGATAGCCGAGTTTGATGG,3.6,2.74,-0.528,-0.707,0.106,0.822,0.247,0.442,-0.485,2.88
